The record followed here is PubChem BioAssay (NCATS).

Several values for one entry are separate records, joined by “and”; a condition that tells them apart may be missing. Equal entries are not always repeated. Inconclusive results are not listed. Some structures have more than one record in an assay (separate samples or runs), and their calls can disagree. Activity calls are given as the source filed them. Unless noted, the call rests on the fitted dose curve; in most records, active means well fitted curve in the direction sought with a large enough effect; inconclusive means small, poorly fitted or top-dose-only effect, or another doubt; inactive means no such curve, though single readings can be large; an effect the other way counts as inactive or inconclusive.

Experiment [1] is described as follows: qHTS for Inhibitors of Cell Surface uPA Generation: Validation Assay (AID 493164). Further: 0% is about no effect. In short, it runs like this: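 RAW 264.7 cells (4000/well) were plated overnight, then exposed for 18 h at 37 C, 5% CO2 to compounds in a 7-point 1:5 titration (2.45 nM–38.3 uM final). Intracellular ATP was read by ATP-Lite luminescence.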
Background: Quantitative high-throughput screening tests each substance at several concentrations.

Experiment [2] deals with Peptidyl-prolyl cis-trans isomerase NIMA-interacting 1 (Homo sapiens) (UniProt Q13526). Kind of experiment: qHTS Validation Assay to Find Inhibitors of Pin1 (AID 504536; active means well fitted inhibition curve with a large enough effect in the polarisation, with a control signal flat, not every such curve was filed as active; the % refers to the polarisation; further: potency means the concentration at half of the fitted maximal effect). In short, it runs like this: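 Fluorescence polarization competition: compounds (titration) displace HiFluor-488-labeled Pin1-1b peptide from Pin1 (0.3 uM final) in pH 7.5 HEPES buffer with DTT, 10 min at room temperature; %Activity normalized to no-enzyme wells, curves fitted.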

Experiment [3] has as its target Phosphoglycerate kinase, glycosomal (Trypanosoma brucei brucei) (UniProt P07378). Kind of experiment: qHTS Validation Assay to Find Inhibitors of Phosphoglycerate Kinase (AID 504547).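 Further: control wells lack PGK and mark full inhibition.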 In short, it runs like this:
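Inhibition of the enzyme is judged by a Kinase-Glo Plus luminescent signal following a one-hour incubation at room temperature. Because 1,3-BPG is unstable, it is made in situ by GAPDH at 100nM final; no-PGK wells define the baseline.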

Experiment [4] deals with phosphoglycerate mutase (Leishmania major) (UniProt Q4Q090). Kind of experiment: qHTS Validation Assay to Find Inhibitors of Phosphoglycerate Mutase (AID 504548).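 Further: end-point luminescence from Kinase-GloPlus after the PGAM reaction; series mostly up to about 58 µM; on the % scale 0 is the no-effect control and ±100 the full control effect.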 Summed up:
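Inhibition of L. major PGAM was assessed by Kinase-GloPlus luminescence following a 45-minute room-temperature reaction with enzyme at 1.25nM final.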

Experiment [5] is described as follows: Inducers of the Endoplasmic Reticulum Stress Response (ERSR) in human glioma: Validation (AID 504836). Further: 0% is about no effect. In short, it runs like this: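 ERSR induction read as luciferase luminescence (Bright-Glo, 10 min at room temperature) in stably transfected human U87-MG glioma cells exposed to compounds for 16 h, using GRP78 as sensor.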
Experiment [6] concerns the target Ubiquitin carboxyl-terminal hydrolase 1 (Homo sapiens) (UniProt O94782). Kind of experiment: Inhibitors of USP1/UAF1: Pilot qHTS (AID 504865). Further: nearly all actives have a fitted effect of over 35% in size. Further: potency means the concentration at half of the fitted maximal effect. In short, it runs like this: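 Deubiquitinase activity followed as kinetic rhodamine fluorescence release from 150 nM Ub-Rho. 1 nM USP1/UAF1 with compound, after 15 min room-temperature preincubation, in HEPES pH 7.8 buffer containing TCEP, EDTA, BSA and Tween-20.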

The nature of experiment [7]: Nrf2 qHTS screen for inhibitors: Validation (AID 493153; active means well fitted inhibition curve with a large enough effect in the main read-out, with a control signal flat, not every such curve was filed as active; further: potency means the concentration at half of the fitted maximal effect). The following applies: Potency: luciferase luminescence; viability change: measured here: cytotoxicity max response. In short, it runs like this:
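Luminescence from an ARE-firefly luciferase reporter in A549 cells gives Nrf2 inhibition; an earlier CellTiter-Fluor fluorescent read flags cytotoxicity. Cells in 5% FBS OPTI-MEM received compound dilution series for 18-24 h at 37°C.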

For experiment [8], the target named is Galactokinase (Homo sapiens) (UniProt P51570). The experiment can be described thus: qHTS Validation Assay for Inhibitors of Human Galactokinase (GALK) (AID 493189). Further: 0% is about no effect. Summed up:
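Inhibition was measured as remaining ATP, detected by luciferase luminescence after a 1 h room-temperature reaction. Final conditions: 5 nM GALK, 100 uM galactose, 35 uM ATP, pH 8.0 HEPES buffer.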

The nature of experiment [9]: qHTS for Inhibitors of ATXN expression: Validation of Cytotoxic Assay (AID 588349). Further: potency means the concentration at half of the fitted maximal effect. In short, it runs like this:
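Read-out: ATP-based luminescence (CellTiter Glo) reflecting viability of HEK293 cells after 72 hr incubation at 37 degrees C with a concentration series of each compound.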

Experiment [10] addresses Estrogen receptor (Homo sapiens) (UniProt P03372). Kind of experiment: qHTS assay for small molecule antagonists of estrogen receptor alpha signaling (AID 588513; active means well fitted curve in the direction sought with a large enough effect in the signal ratio, with a control signal flat, not every such curve was filed as active; the % refers to the signal ratio; further: on the % scale 0 is the no-effect control and ±100 the full control effect). In short, it runs like this: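 Antagonist mode: inhibition of 0.5 nM 17-beta-estradiol-driven beta-lactamase reporter in HEK 293 ER-alpha-UAS-bla cells, 18 h at 37C, CCF4 readout after 2 h at RT. Normalised to estradiol and DMSO; titration fitted to Hill.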

For experiment [11] the target is unchanged. Kind of experiment: qHTS assay for small molecule agonists of estrogen receptor alpha signaling (AID 588514; calls by dose curve;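 further: 0% = vehicle only and 100% = reference agonist; nearly all actives have a fitted effect of over 70% in size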). Summed up: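 Cells were plated at 5000/well, incubated 4 hrs at 37 C, dosed with compound titration series, incubated 18 hrs at 37 C, loaded with CCF4 dye for 2 hrs at RT, then fluorescence was read.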
For experiment [12], the target named is DNA dC->dU-editing enzyme APOBEC-3G (Homo sapiens) (UniProt Q9HC16). The experiment can be described thus: qHTS for inhibitors of Vif-A3G interactions: Validation (AID 588379). Further: 0% is about no effect. In short, it runs like this: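 HeLa cells stably expressing Vif and A3G-eYFP, 700 cells/well, incubated overnight at 37 deg C, then exposed to compound overnight at 37 deg C. Inhibition of Vif-mediated degradation read as increased yellow fluorescence (Ex 488/Em 500-530) by laser-scanning cytometry.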

Experiment [13] has as its target Bile acid receptor (Homo sapiens) (UniProt Q96RI1). The experiment can be described thus: qHTS assay for small molecule agonists of farnesoid X receptor signaling (AID 588527; calls by dose curve;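 further: series mostly up to about 77 µM; 0% = vehicle basal and 100% = reference agonist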). Conditions: HEK293T FXR-UAS-bla, beta-lactamase ratio, 16 h; stronger effect = higher value. Summed up:
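Quantitative HTS used FXR-UAS-bla HEK293T cells with 16 h compound incubation at 37 C. EC50 values came from concentration-response curves normalized to chenodeoxycholic acid.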

Experiment [14] in a line: qHTS assay for small molecule antagonists of peroxisome proliferator-activated receptor delta signaling (AID 588535).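 Further: cells co-treated with a PPAR-delta agonist as stimulator during compound exposure.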 Conditions: HEK293T PPARd-UAS-bla, beta-lactamase FRET ratio, 18 h; 460 nm channel. In short, it runs like this: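 HEK293T PPAR-delta-UAS-bla cells, 4000/well, 2% charcoal/dextran FBS; 5 h 37 C; cpd titration; 18 h 37 C; CCF4 2 h RT; FI 460/530 nm; Hill fit → IC50, efficacy.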

In experiment [15] the target is Peroxisome proliferator-activated receptor delta (Homo sapiens) (UniProt Q03181). The experiment can be described thus: qHTS assay for small molecule agonists of peroxisome proliferator-activated receptor delta signaling (AID 588534; calls by dose curve;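 further: 0% = DMSO basal wells and 100% = positive control agonist at 10 µM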). In short, it runs like this:
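Fluorescence from CCF4 substrate cleavage by beta-lactamase reporter, read 2 hrs at RT, measured agonist activity. Compounds were tested with 18 hrs exposure at 37 C. Concentration-response data fitted to Hill equation.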

Experiment [16] addresses Glucocorticoid receptor (Homo sapiens) (UniProt P04150). The experiment can be described thus: qHTS assay for small molecule agonists of glucocorticoid receptor signaling (AID 588532; active means well fitted curve in the direction sought with a large enough effect in the signal ratio, with a control signal flat; the % refers to the signal ratio;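 further: 100% = dexamethasone at 0.1 µM and 0% = DMSO only wells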). Conditions: HeLa MMTV-bla, beta-lactamase ratio, agonist, 18 h; stronger effect = higher value; percent of dexamethasone control, DMSO zero. In short, it runs like this:
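Agonist-mode qHTS: GRE-driven beta-lactamase in HeLa cells exposed 18 h to titrated compounds (up to 92 uM), then CCF4 ratio read after 2 h at RT; Hill-fitted EC50, efficacy relative to 0.1 uM dexamethasone.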

Chain of DNA dC->dU-editing enzyme APOBEC-3G (Homo sapiens) (Q9HC16 whole entry, looked up): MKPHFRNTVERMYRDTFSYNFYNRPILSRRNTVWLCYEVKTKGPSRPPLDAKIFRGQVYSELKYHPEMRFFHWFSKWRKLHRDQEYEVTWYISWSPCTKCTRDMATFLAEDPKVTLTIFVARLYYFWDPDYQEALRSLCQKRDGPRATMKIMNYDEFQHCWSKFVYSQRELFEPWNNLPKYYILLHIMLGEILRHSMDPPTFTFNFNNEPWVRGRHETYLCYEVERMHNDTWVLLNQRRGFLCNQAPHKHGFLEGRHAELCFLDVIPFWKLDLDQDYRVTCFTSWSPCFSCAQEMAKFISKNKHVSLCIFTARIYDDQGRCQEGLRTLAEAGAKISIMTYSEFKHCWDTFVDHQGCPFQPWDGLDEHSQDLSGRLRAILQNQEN
Chain of Galactokinase (Homo sapiens) (P51570 whole entry, looked up): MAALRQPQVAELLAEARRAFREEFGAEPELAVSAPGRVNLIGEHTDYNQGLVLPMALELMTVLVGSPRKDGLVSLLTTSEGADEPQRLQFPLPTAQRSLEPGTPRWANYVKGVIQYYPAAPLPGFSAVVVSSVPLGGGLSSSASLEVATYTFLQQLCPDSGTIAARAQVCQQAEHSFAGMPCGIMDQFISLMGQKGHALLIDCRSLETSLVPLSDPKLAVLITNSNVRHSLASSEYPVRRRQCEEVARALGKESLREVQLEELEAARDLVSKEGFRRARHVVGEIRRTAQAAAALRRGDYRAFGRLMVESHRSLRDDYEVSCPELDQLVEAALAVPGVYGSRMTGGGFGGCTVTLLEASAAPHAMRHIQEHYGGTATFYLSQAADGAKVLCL
Chain of Bile acid receptor (Homo sapiens) (Q96RI1 whole entry, looked up): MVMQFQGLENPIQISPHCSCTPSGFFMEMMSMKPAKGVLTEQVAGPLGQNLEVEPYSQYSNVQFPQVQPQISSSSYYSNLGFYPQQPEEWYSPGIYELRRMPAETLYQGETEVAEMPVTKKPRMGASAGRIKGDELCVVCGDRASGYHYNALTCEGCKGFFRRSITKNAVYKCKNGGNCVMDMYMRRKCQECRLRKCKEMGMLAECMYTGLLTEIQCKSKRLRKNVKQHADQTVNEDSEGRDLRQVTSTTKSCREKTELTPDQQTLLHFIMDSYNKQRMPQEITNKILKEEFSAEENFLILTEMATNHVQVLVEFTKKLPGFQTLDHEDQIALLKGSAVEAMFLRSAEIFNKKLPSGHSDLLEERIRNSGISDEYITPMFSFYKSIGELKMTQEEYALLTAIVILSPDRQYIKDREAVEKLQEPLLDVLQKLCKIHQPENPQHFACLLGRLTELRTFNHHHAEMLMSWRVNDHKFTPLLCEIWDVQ
Chain of Ubiquitin carboxyl-terminal hydrolase 1 (Homo sapiens) (O94782 whole entry, looked up): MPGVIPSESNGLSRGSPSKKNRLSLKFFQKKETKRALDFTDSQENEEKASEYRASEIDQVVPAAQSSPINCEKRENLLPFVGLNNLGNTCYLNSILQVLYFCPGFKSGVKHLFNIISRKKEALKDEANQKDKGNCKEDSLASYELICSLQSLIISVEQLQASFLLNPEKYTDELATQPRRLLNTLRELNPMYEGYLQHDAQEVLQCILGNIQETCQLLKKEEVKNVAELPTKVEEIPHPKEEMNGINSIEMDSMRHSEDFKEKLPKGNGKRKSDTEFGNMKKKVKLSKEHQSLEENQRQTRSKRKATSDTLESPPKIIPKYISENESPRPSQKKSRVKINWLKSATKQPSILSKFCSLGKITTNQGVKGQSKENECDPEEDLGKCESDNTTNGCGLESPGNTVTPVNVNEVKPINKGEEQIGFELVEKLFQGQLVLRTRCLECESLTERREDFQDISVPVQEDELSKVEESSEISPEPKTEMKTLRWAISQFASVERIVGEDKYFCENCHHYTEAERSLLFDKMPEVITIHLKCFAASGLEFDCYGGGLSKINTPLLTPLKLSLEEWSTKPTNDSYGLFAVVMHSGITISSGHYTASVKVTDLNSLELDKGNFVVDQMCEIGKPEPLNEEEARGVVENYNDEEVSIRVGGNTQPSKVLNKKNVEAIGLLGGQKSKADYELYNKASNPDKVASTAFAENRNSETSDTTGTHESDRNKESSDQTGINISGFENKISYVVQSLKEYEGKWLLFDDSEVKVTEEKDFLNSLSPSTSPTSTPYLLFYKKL
Chain of Phosphoglycerate kinase, glycosomal (Trypanosoma brucei brucei) (P07378 whole entry, looked up): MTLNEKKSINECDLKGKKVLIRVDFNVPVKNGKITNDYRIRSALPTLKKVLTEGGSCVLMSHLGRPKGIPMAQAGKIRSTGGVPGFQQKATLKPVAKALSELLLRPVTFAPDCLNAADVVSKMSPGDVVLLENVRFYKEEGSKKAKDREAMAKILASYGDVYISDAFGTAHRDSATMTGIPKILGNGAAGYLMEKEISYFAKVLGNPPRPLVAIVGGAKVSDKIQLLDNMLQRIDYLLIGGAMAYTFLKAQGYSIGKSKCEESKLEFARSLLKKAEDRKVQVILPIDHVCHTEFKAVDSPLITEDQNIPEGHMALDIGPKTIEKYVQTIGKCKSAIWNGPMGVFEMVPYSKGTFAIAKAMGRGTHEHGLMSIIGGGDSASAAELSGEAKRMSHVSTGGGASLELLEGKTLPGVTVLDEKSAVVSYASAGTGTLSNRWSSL
Chain of Estrogen receptor (Homo sapiens) (P03372 whole entry, looked up): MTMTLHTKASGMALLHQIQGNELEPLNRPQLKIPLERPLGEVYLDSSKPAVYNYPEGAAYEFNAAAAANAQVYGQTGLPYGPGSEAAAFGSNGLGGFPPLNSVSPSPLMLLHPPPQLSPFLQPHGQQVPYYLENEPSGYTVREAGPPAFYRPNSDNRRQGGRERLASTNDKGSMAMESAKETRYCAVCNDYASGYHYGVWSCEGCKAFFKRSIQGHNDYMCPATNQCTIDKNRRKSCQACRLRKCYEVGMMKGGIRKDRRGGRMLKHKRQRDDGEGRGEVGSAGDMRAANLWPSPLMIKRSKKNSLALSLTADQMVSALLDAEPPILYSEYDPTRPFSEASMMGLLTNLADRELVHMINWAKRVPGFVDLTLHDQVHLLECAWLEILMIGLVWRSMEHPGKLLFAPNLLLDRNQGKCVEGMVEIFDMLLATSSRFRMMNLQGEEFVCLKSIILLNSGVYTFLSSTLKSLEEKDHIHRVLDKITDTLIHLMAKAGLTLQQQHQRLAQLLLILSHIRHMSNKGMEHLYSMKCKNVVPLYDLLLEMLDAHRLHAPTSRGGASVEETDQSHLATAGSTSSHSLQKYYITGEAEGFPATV
Chain of Peptidyl-prolyl cis-trans isomerase NIMA-interacting 1 (Homo sapiens) (Q13526 whole entry, looked up): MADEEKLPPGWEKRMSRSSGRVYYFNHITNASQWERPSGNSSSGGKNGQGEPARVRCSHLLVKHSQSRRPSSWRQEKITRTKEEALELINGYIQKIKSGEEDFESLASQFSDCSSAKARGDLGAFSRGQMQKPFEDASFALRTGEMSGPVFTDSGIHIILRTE
Chain of Peroxisome proliferator-activated receptor delta (Homo sapiens) (Q03181 whole entry, looked up): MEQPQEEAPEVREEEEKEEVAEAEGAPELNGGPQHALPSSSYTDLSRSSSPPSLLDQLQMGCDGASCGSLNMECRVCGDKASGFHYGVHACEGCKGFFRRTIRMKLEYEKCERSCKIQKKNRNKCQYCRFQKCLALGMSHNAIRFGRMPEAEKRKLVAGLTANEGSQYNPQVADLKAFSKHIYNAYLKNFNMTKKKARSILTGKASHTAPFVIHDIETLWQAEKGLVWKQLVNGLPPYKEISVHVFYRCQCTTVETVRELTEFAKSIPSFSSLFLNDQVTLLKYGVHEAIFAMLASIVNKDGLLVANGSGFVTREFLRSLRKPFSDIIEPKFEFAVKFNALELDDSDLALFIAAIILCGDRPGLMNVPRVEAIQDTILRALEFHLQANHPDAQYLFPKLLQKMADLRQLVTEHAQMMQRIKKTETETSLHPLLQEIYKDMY
Chain of phosphoglycerate mutase (Leishmania major) (Q4Q090 1-553): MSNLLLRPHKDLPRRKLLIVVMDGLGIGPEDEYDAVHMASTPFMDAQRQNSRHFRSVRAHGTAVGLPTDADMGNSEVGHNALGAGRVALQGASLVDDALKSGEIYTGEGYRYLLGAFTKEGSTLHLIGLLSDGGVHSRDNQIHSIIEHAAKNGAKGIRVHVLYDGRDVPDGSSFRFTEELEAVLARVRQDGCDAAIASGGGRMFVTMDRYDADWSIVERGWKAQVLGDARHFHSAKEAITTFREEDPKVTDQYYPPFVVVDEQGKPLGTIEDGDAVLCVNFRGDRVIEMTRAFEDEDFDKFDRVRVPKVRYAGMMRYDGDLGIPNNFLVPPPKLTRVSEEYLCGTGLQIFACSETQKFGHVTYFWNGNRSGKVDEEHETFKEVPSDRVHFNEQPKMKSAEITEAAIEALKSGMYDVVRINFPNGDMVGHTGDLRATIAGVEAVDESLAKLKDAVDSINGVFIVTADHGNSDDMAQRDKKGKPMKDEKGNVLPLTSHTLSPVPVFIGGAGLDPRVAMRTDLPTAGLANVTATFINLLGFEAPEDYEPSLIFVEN

In the case of `C[C@@H]1O[C@@H](O[C@H]2C[C@@H](O)[C@]3(CO)[C@H]4[C@H](O)C[C@]5(C)[C@@H](C6=CC(=O)OC6)CC[C@]5(O)[C@@H]4CC[C@]3(O)C2)[C@H](O)[C@H](O)[C@H]1O`, the compound was called inactive in [1], in experiment [4] and in experiment [5]. Moreover, the Potency result in experiment [2], in [3] and in experiment [6] was “inactive” throughout.
With `CCCC(C)(COC(N)=O)COC(=O)NC(C)C` (stereo unspecified), the Potency entry in experiment [7], in experiment [2], in experiment [3], in experiment [9] and in experiment [11] was “inactive” in each case. In addition, the viability change in [7] was 5.42%. In addition, the compound was classed as inactive in experiment [1], in [8], in [4] and in experiment [10].
Consider `NN=C(N)N`, for which the Potency entry in [7], in experiment [2], in [3] and in experiment [9] was “inactive” each time. In addition, in [7], the viability change was 4.74% and 3.63%. The outcome in [1], in experiment [8], in experiment [4], in experiment [5] and in experiment [12] was inactive.
Take `O=c1[nH]c2ccccc2n1CCCN1CCC(n2c(=O)[nH]c3cc(Cl)ccc32)CC1`: the Potency entry in experiment [7], in experiment [2] and in experiment [3] was “inactive” throughout. Further, in experiment [7], the viability change is -5.95%. The outcome in experiment [1], in experiment [8] and in [4] was inactive.
Consider `c1ccc2c(c1)OCC(C1=NCCN1)O2` (stereo unspecified), for which the result in experiment [1], in [8] and in [4] was inactive. In addition, the Potency entry in experiment [2] and in experiment [3] was “inactive” in each case. In experiment [9], the Potency was 22.4 µM (active).
`CN1C[C@H](CNC(=O)OCc2ccccc2)C[C@@H]2c3cccc4c3c(cn4C)C[C@H]21`: the call in [1], in [8], in experiment [4] and in experiment [12] was inactive. Moreover, the Potency result in [3] and in [6] was “inactive” each time.
Consider `CC(O)(CS(=O)(=O)c1ccc(F)cc1)C(=O)Nc1ccc(C#N)c(C(F)(F)F)c1` (stereo unspecified), for which the Potency result in [7], in [2], in experiment [3] and in experiment [9] was “inactive” in each case. Also, the viability change in [7] was -8.54%. For the same compound, the result in [1], in [4] and in [5] was inactive.
In the case of `COc1ccc(Cc2nccc3cc(OC)c(OC)cc23)cc1OC`, the Potency in [7] is 7.31 µM (active); in [6], “inactive and 50.1 µM (active)”. In addition, in experiment [7], the viability change was -7.85%. Further, the compound was called inactive in experiment [8].
For the compound `NCC(CC(=O)O)c1ccc(Cl)cc1` (stereo unspecified), the Potency in [7] was 9.2 µM (active). In [7], the viability change is 12.6%. Further, the compound was called inactive in experiment [1], in [8], in experiment [4] and in [5]. For the same compound, the Potency result in [2], in [3], in experiment [6] and in experiment [9] was “inactive” throughout.
On to `CC(C)=CCOc1c2occc2cc2ccc(=O)oc12`, for which the Potency entry in [7], in [2], in [3] and in [9] was “inactive” each time. The viability change in experiment [7] was 0.848%. The call in [1], in experiment [4] and in [5] was inactive.
In the case of `CC(=O)[C@H]1CC[C@H]2[C@@H]3CC[C@H]4C[C@](C)(O)CC[C@]4(C)[C@H]3CC[C@]12C`, the compound was classed as inactive in experiment [1] and in experiment [4]. In addition, the Potency result in experiment [2] and in experiment [9] was “inactive” in each case.
`Cc1cc2c(C(C)C)c(O)c(O)c(C=O)c2c(O)c1-c1c(C)cc2c(C(C)C)c(O)c(O)c(C=O)c2c1O`: the Potency in [2] is 9.53 µM (active); in [9], 10 µM (active).
For the compound `COC[C@H]1OC(=O)c2coc3c2[C@@]1(C)C1=C(C3=O)C2CCC(=O)[C@@]2(C)C[C@H]1OC(C)=O` (stereo partly specified), the result in experiment [4] was inactive.
For the compound `Clc1cccc(N2CCNCC2)c1`, the outcome in [12] was inactive.
As to `CCn1cc(C(=O)O)c(=O)c2ccc(C)nc21`, the Potency result in [11] was “inactive”. The activation in experiment [13] was -0.319% (inactive) and 0.585% (inactive). Further, the max response in experiment [14] worked out at 27.2%.
For the compound `Cc1cn([C@H]2C=C[C@@H](CO)O2)c(=O)[nH]c1=O`, the compound was called inactive in experiment [5] and in experiment [15]. Also, the activation in experiment [13] is -2.48% (inactive) and 1.31% (inactive) and -0.393% (inactive).
Take `CC(C)C(=O)Nc1ccc([N+](=O)[O-])c(C(F)(F)F)c1`: the compound was classed as inactive in [5]. The Potency entry in experiment [11] was “inactive”. The activation in experiment [13] is -2.87% (inactive) and 6.82% (inactive).
As for `CN(C)CCC=C1c2ccccc2CCc2ccccc21`, the result in experiment [5] was inactive. Further, the Potency result in experiment [6] is “inactive”. The activation in experiment [13] is -2.7% (inactive) and 0.944% (inactive); in experiment [16], -8.68% (inactive).
For the compound `CC[N+](C)(C)c1cccc(O)c1`, the result in experiment [5] was inactive.
For the compound `O=C(C1CCCCC1)N1CC(=O)N2CCc3ccccc3C2C1` (stereo unspecified), in [5], the outcome was inactive.
In the case of `Clc1ccc(C(c2ccccc2Cl)C(Cl)Cl)cc1` (stereo unspecified), the outcome in experiment [5] and in [15] was inactive. The activation in experiment [13] was 3.36% (inactive).
Regarding `CCCCc1oc2ccccc2c1C(=O)c1cc(I)c(OCCN(CC)CC)c(I)c1`, in experiment [5], the result was inactive.
`Cc1c(OCC(F)(F)F)ccnc1CS(=O)c1nc2ccccc2[nH]1` (stereo unspecified): in experiment [5], the compound was called inactive.
With `O=C(CCCN1CCC(O)(c2ccc(Cl)cc2)CC1)c1ccc(F)cc1`, in experiment [5], the compound was called inactive. For the same compound, the activation in experiment [13] was -8.42% (inactive).
Take `CNCCCN1c2ccccc2CCc2ccccc21`: the compound was called inactive in experiment [5].
`CC(C)OC(=O)C(C)(C)Oc1ccc(C(=O)c2ccc(Cl)cc2)cc1`: the result in experiment [5] was inactive. The activation in experiment [13] is 2.77% (inactive).
Regarding `CCC1(c2ccccc2)C(=O)NCNC1=O`, in experiment [5], the outcome was inactive. In addition, the activation in experiment [13] is -0.167% (inactive) and -0.256% (inactive).
Consider `CN1CCN(C2=Nc3ccccc3Oc3ccc(Cl)cc32)CC1`, for which the outcome in experiment [5] was inactive.
